Molecules are shown by their SMILES. Where “and” joins values, the source holds several entries; their conditions need not be identical. Identical values can stand only once. Results filed as inconclusive are left out. Where a call stands in place of a potency, no number is given. Calls of active or inactive are those of the source. Calls follow the shape of the dose curve; as a rule, active = well fitted cell-killing curve with a large enough effect; inconclusive = small, poorly fitted or top-dose-only effect; inactive = flat fitted curve, though single readings scatter.
Potency is read from the fitted curve at half-maximal effect.

A short description of the assay: Cell Viability - LYMP2-015 (AID 971). Also: nearly all actives have a fitted effect of over 55% in size. Conditions: LYMP2-015 lymphoblastoid cell viability; series mostly up to 92.2 µM. The source says: NIH Chemical Genomics Center [NCGC]
NIH Molecular Libraries Screening Centers Network [MLSCN]
National Institutes of Environmental Health Sciences [NIEHS]
National Toxicology Program [NTP]
We have developed a 1536-well cell-based assay for quantitative high throughput screening (qHTS) against a number of cell lines to determine in vitro cytotoxicity of small molecules. This particular assay uses a human lymphoblastoid cell line (LYMP2-015) purchased from Coriell Institute for Medical Research.
NCGC Assay Protocol Summary:
The CellTiter-Glo luminescent cell viability assay (Promega) is a homogeneous method to measure the number of viable cells in culture. The end point readout of this assay is based on quantitation of intracellular ATP, an indicator of metabolic activity, using the luciferase reaction. Luciferase catalyzes the oxidation of beetle Luciferin to oxyluciferin and light in the presence of ATP. The luminescent signal is proportional to amount of ATP present.
Using the CellTiter-Glo luminescent cell viability assay, the amount of cellular ATP was measured in the lymphoblastoid cell line with complete culture medium following compound treatment for 24 hours. The assay was performed in opaque white Kalypsys 1536-well plates. In the screen, tetraoctylammonium bromide was used as positive control. Library compounds were measured for their ability to cause acute toxicity in the cell line, as reflected by a decrease in intracellular ATP levels, in a concentration-dependent manner. […] AC50 values were determined from concentration-response data modeled with the standard Hill equation.
qHTS protocol for CellTiter Glo lymphoblastoid cellular assay
[Step] [Parameter] [Value] [Description]
1. Reagent; 5 uL; 2500 lymphoblastoid cells/well
2. Time; 5 hr; 37 C incubation
4. Controls; 23 nL; Tetraoctylammonium bromide 6.4pM to 92 uM
5. Time; 24 hr; 37 C incubation
6. Reagent; 5 uL; CellTiter Glo reagent
7. Time; 30 min; Room Temperature
8. Detection; Luminescence; Viewlux plate reader
Keywords: cell viability, cytotoxicity, lymphoblastoid cell line, luminescence, NTPHTS, NTPHTS_NCGC, NIEHS, DSSTox, MLSMR, MLSCN, NIH Roadmap, qHTS, NCGC
Turning to `S=C1NC=NC2N=CNC12` (stereo not given), the Potency result is “inactive”.

Regarding `O=NO`, the Potency result was “inactive”.

As for `Cc1ccc(N)c([N+](=O)[O-])c1`, the Potency result was “inactive”.

For the compound `O[C@@H]([C@H](O)[C@@H](O)CBr)[C@@H](O)CBr`, the Potency result is “inactive”.

Take `COc1cc(/C=C/c2ccccc2)oc(=O)c1`: the Potency result was “inactive”.

`CCCCOCCO`: the Potency entry is “inactive”.

Turning to `C[C@H](CCC(=O)O)[C@H]1CC[C@H]2[C@@H]3CC[C@@H]4C[C@H](O)CC[C@]4(C)[C@H]3CC[C@]12C`, the Potency result is “inactive”.

Turning to `CC(C)=CCCC(C)CCO` (stereo not given), the Potency entry is “inactive”.

Consider `CCC(C)c1ccccc1O` (stereo not given), for which the Potency result was “inactive”.

With `O=C(O)CC(C(=O)O)C(CC(=O)O)C(=O)O` (stereo not given), the Potency entry was “inactive”.

Regarding `Cc1c(N=C=O)cccc1N=C=O`, the Potency entry was “inactive”.

Turning to `O=C(O)c1ccccc1`, the Potency entry was “inactive”.

With `CC1=CC(C)(C)Nc2ccccc21`, the Potency result was “inactive”.

`Nc1ccc(Cl)cc1Cl`: the Potency result is “inactive”.

Regarding `ClCCCl`, the Potency result was “inactive”.

In the case of `CCCCC(CC)CN` (stereo not given), the Potency result is “inactive”.

As for `Cc1cccc([N+](=O)[O-])c1C`, the Potency entry was “inactive”.

In the case of `O=C1CCc2ccccc2O1`, the Potency entry was “inactive”.

Consider `Cc1ccccc1C`, for which the Potency entry was “inactive”.

For the compound `Clc1cc(Cl)c(Cl)cc1Cl`, the Potency entry was “inactive”.

Take `CCC(O)OC(O)CC` (stereo not given): the Potency result was “inactive”.

As to `c1ccc2c(c1)c1cccc3ccc4cccc2c4c31`, the Potency result is “inactive”.

As to `c1ccc2c(c1)[nH]c1ccccc12`, the Potency entry is “inactive”.

With `O=[N+]([O-])c1cccc(Cl)c1Cl`, the Potency result was “inactive”.

Turning to `COC(=O)c1ccc(C)cc1`, the Potency result is “inactive”.

On to `OCCNCCO`, for which the Potency result is “inactive”.

Turning to `CCCCCCCCCCCCCCC1CO1` (stereo not given), the Potency entry is “inactive”.

On to `c1ccccc1`, for which the Potency result is “inactive”.

On to `COC(=O)CCCCC(=O)OC`, for which the Potency entry was “inactive”.

For `O=C(O)c1ccccc1C(c1ccc(O)cc1)c1ccc(O)cc1`, the Potency entry was “inactive”.

For the compound `CC1=C2[C@H](/C=C(\C)C(=O)O)CC[C@@H](C)[C@H]2CC1`, the Potency result was “inactive”.

With `COc1ccc(/C=C/c2cc(OC)cc(=O)o2)cc1`, the Potency entry is “inactive”.

For the compound `C=CC(=O)OCCOCCOCCOCCOC(=O)C=C`, the Potency is 25.1 µM (active) and 20 µM (active).

Turning to `COc1c2ccoc2cc2oc(=O)ccc12`, the Potency result is “inactive”.

`O=S(=O)(O)c1ccccc1`: the Potency result is “inactive”.

As to `CN(C)C=O`, the Potency entry is “inactive”.

As to `Clc1cc(Cl)c(Cl)c(Cl)c1Cl`, the Potency result was “inactive”.

`CCCCCCCCO`: the Potency entry was “inactive”.

`CC(=O)OC/C=C(\C)CCC=C(C)C`: the Potency result is “inactive”.

With `C=CC(=C)CCC=C(C)C`, the Potency result is “inactive”.
